A selection: hits, their analogues and other compounds. The true share with any hit is near 18%.
PLK1 PBD block: PLK1 (human) polo-box domain binding inhibition; P53350; Plk1 PBD binding of FITC phosphopeptide, fluorescence polarization; Potency, µM, for the others: max response, negative = inhibition, usual class: inhibitors; hit rate 2.8% among 360,000; AID 720504; also: series mostly up to about 57 µM; nearly all actives have a fitted effect of over 65% in size
TDP1 cell noCPT: qHTS for Inhibitors of human tyrosyl-DNA phosphodiesterase 1 (TDP1): qHTS in cells in absence of CPT. DT40 Tdp1-/- hTDP1 cells, no CPT, ATP luminescence, 48 h. Potency, µM (highest dose often 46.2 µM), without a hit: at the top dose activity change, negative = growth inhibition, actives largely listed as inhibitors. hit rate 15% among 420,000; also: nearly all actives have a fitted effect of over 55% in size
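Growth kinetics read by CellTiter-Glo luminescence after ≥48 hr at 37 °C. Cells: DT40 Tdp1-/- stably carrying human TDP1, 400 per well, compound exposure in the absence of CPT (DMSO vehicle).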
GCN5L2 inh: blocks human GCN5L2 histone acetyltransferase. Q92830. GCN5L2 HAT assay, ThioGlo1 CoA-SH fluorescence. Potency, µM (series often up to 58.9 µM), without a hit: at the highest dose activity change, negative = inhibition, hits mostly inhibitors. hit rate 0.21% among 390,000. AID 504327
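Preincubate 20nM GCN5L2 with compound 15 min, RT → add 50uM ThioGlo1 + 75uM H3(1-25) + 70uM acetyl-CoA → read fluorescence 0 and 20 min. Primary qHTS; fluorescent artifacts likely.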
DT40 TDP1 CPT: DT40-hTDP1 cell growth loss with CPT | chicken DT40 Tdp1-/-;hTDP1 cells + 20 nM CPT, ATP luminescence, 48 h | Potency, µM (highest dose often 46.2 µM), for inactives: at the highest dose activity change, negative = growth inhibition, actives largely listed as inhibitors | hit rate 12% among 420,000 | AID 686979; also: nearly all actives have a fitted effect of over 55% in size
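Chicken DT40 Tdp1-/- cells stably complemented with human TDP1 were seeded at 400 cells/well in medium containing 20 nM camptothecin, exposed to pin-transferred compounds, and grown at 37 °C for at least 48 hr. Viability was read as ATP luminescence.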
TDP1 block: inhibitors of human tyrosyl-DNA phosphodiesterase TDP1 | Q9NUW8 | recombinant TDP1, AlphaScreen DNA substrate cleavage | Potency, µM (series often up to 130 µM), without a hit: at the highest dose activity change, negative = inhibition, most hits filed as inhibitors | hit rate 0.28% among 350,000; also: nearly all actives have a fitted effect of over 40% in size
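Recombinant E. coli-expressed Tdp1 (1 nM) preincubated with compound 15 min at RT, then 5'-biotin/3'-phosphotyrosine-FITC DNA substrate (15 nM) added for 5 min. AlphaScreen beads (10 ug/ml) added, 10 min RT; tyrosine-FITC cleavage read as signal loss.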
VDR inhibitor: inhibitors of human vitamin D receptor; VDR-SRC2-3 peptide fluorescence polarization, 2 h; Potency, µM, for inactives: max response, negative = inhibition, hits mostly inhibitors; hit rate 0.93% among 400,000; AID 504847
Target sequence (P11473 whole entry, looked up): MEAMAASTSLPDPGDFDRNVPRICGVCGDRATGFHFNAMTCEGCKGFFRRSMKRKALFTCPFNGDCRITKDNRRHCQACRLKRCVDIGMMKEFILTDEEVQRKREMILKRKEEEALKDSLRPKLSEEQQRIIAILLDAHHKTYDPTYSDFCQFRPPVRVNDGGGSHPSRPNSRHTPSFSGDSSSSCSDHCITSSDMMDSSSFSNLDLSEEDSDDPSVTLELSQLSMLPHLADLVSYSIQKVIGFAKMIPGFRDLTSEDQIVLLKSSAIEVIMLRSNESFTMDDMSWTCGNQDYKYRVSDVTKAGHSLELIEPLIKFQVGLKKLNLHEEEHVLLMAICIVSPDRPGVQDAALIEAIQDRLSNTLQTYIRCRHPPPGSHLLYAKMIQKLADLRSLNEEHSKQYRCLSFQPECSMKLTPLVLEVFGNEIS
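After 23 nl compound addition and a short centrifugation, plates sat for 2 hours at ambient temperature; polarization of fluorescence then indicated loss of VDR binding to peptide SRC2-3.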
* hit, by the source's call; ? = inconclusive; . = no result given; [ ] = remark or other dose. Calls follow the shape of the dose curve; as a rule, active = well fitted curve in the direction sought with a large enough effect; inconclusive = small, poorly fitted or top-dose-only effect, or another doubt; inactive = no such curve, though single readings can be large; an effect the other way counts as inactive or inconclusive. % is scaled to controls: 0 for no effect and ±100 for the full control effect; potency is read from the fitted curve at half-maximal effect.

SMILES	PLK1 PBD block	TDP1 cell noCPT	GCN5L2 inh	DT40 TDP1 CPT	TDP1 block	VDR inhibitor
COc1cccc(NC(=O)N(CCC(C)C)C2CCN(C(C)C)CC2)c1	.	?	-6%	-5%	0%	5%
Clc1cccc(Cl)c1/C=N/Nc1c(Cl)cncc1Cl	2%	3.3µM*	1%	2.1µM*	-3%	-8%
CC(=O)c1ccc(-c2cccc(-c3nc4ccccn4c3NC3CCCCC3)c2)cc1	-4%	15µM*	-10%	23µM*	7%	2%
CC(=O)Nc1ccc(Sc2ncccc2C(=O)Nc2ccc(OC(F)(F)F)cc2)cn1	0%	5.2µM*	3%	6.5µM*	5%	6%
COc1cc(C2CC(=O)c3cnc(NC(=O)c4ccco4)nc3C2)cc(OC)c1OC (centres undefined)	-5%	-1%	-5%	4%	12%	?
COc1ccc([C@H]2CC(=O)C=C(c3cc(C=O)ccc3OC)C2)cc1	-15%	5.8µM*	1%	4.6µM*	3%	-9%
CS(=O)(=O)N1CCc2cc(-c3csc(NC(=O)C(c4ccccc4)c4ccccc4)n3)ccc21	-16%	?	-13%	12µM*	0%	12%
CN(Cc1ccccc1)S(=O)(=O)c1ccc(Cl)c(C(=O)N2CCOCC2)c1	-1%	21µM*	.	18µM*	.	.
COc1ccc(Cl)cc1-c1nc(-c2ccc(NC(=O)c3ccncc3)cc2)no1	2%	10µM*	.	?	.	26%
CC(=O)N(Cc1ccc2c(c1)OCO2)Cc1cc2ccc(C)cc2nc1-c1cccc(C)c1	.	0.46µM*	.	?	.	.
O=[N+]([O-])c1ccc(N2CCNCC2)cc1Sc1nc2ccccc2[nH]1	-11%	23µM*	-1%	?	2%	-9%
CCc1c(C)nc(N2CCN(c3ccc(F)cc3)CC2)[nH]c1=O	-7%	-28%	-13%	?	.	-9%
Cc1ccccc1NC1=C(Cl)C(=O)OC1OC(=O)c1ccco1 (centres undefined)	-21%	23µM*	-14%	26µM*	6%	-13%
COC(=O)c1ccc2c(=O)n(CCCCCC(=O)NCCNC(C)=O)c(=O)[nH]c2c1	1%	-4%	-5%	?	.	-6%
COc1cccc(C(=O)Nc2cccc(C(=O)OCc3cc(=O)n4nc(C5CC5)sc4n3)c2)c1	.	3.7µM*	21%	?	-1%	-10%
COc1cc(C2c3c(-c4cc(Cl)c(C)cc4O)n[nH]c3C(=O)N2Cc2cccnc2)ccc1O (centres undefined)	-7%	?	0%	-6%	3%	5%
CCc1nc2ccc(C(=O)NCCc3ccccn3)cn2c1N(C)CCC(C)C	-6%	26µM*	.	?	.	.
CCCC[C@H](CN[C@@H](CNC)[C@H](C)CC)NCCC12CCC(CC1)C2	?	3.7µM*	-3%	2.6µM*	.	-15%
Cc1ccc2nc(-c3cccc(Br)c3)c(Cc3ccccc3C(F)(F)F)n2c1	-20%	?	.	-29%	.	.
COc1ccc(-n2nc(C(=O)Nc3nc4ccc(OC)cc4s3)c3ccccc3c2=O)c(OC)c1	.	.	1%	.	-5%	.
Cc1ccc(CCNC(c2ccc(F)cc2)c2nnc(-c3ccccc3Cl)o2)cc1 (centres undefined)	.	?	-5%	?	0%	-17%
CC1CCCC(C)N1C(=O)COC(=O)c1cncc(Br)c1 (centres undefined)	-16%	-8%	-5%	-23%	0%	0%
CC(C)=CCC/C(C)=C/CO	.	1%	-10%	3%	2%	4%
CC[C@]12c3[nH]c4ccc(OC)cc4c3CCN1C(=O)C(CC(=O)NCc1ccc(OC)c(OC)c1)C[C@@H]2C(=O)N1CCN(C(=O)C2CC2)CC1 (some centres undefined)	?	-15%	0%	-22%	0%[56.1 µM]	-18%
COc1ccc(NC(=O)C2CCN(S(=O)(=O)c3ccc4c(c3)CCCC(=O)N4)CC2)c(OC)c1	.	.	30%	.	5%	6%
SMILES	PLK1 PBD block	TDP1 cell noCPT	GCN5L2 inh	DT40 TDP1 CPT	TDP1 block	VDR inhibitor
CN1OC[C@@H]2CN(Cc3cc(Cl)cc(Cl)c3)[C@H](c3cccc(-c4ccc(C#N)cc4)c3)C[C@@H]21	-10%	?	.	21µM*	.	.
COc1ccc(N2CCN(C(=O)CCNC(=O)c3ccccc3)CC2)cc1	-10%	-1%	-9%	-6%	3%	11%
COc1cccc(CNCc2ccco2)c1O	5%	3%	-11%	-2%	.	-6%
ClC(CCN1CCN(Cc2ccccc2)CC1)c1ccccc1 (centres undefined)	-3%	?	.	?	.	-12%
CSc1ccc(Cl)c(C(=O)Nc2nccs2)c1	-10%	-3%	-1%	-9%	1%	8%
CCc1ccc(S(=O)(=O)c2nnn3c2nc(Nc2cccc(C)c2C)c2sccc23)cc1	.	21µM*	-3%	23µM*	0%	2%
Cc1ccc(NC(=O)COc2cccc(C)c2C)cc1S(=O)(=O)N1CCCCCC1	0%	18µM*	-6%	?	-3%[0.505 µM]	10%
Cc1ccc2c(c1)CN(CCNC(=O)c1ccc3nc(C)[nH]c3c1)CC(C)O2 (centres undefined)	.	-7%	.	7%[9.04 µM]	.	.
CC(=O)C[n+]1cccc2cc(Cl)ccc21	.	-28%	.	-19%	.	.
O=[N+]([O-])c1ccc2c(c1)N([O-])C1(CCCCC1)[N+]2=O	12µM*	?	-19%	26µM*	6%	?
COC(=O)/C(C#N)=C/c1ccc(N2CCOCC2)c([N+](=O)[O-])c1	-10%	-9%	-3%	-5%	5%	6%
CC(=O)N1c2ccc(S(=O)(=O)N3CCCC3)cc2CC1C(=O)Nc1cc(C)cc(C)c1 (centres undefined)	10%	23µM*	-16%	?	3%	14%
COc1ccc(-c2sc(Nc3ccccc3)n[n+]2C)c(C)c1C	-19%	21µM*	-3%	21µM*	.	-12%
O=C(CCN1C(=O)/C(=C/c2ccccc2Cl)SC1=S)NNC(=O)c1cccnc1	-8%	-28%	-7%	-3%	6%	-14%
COc1cc(/C=C2/SC(=NCc3ccccc3)N(Cc3ccccc3)C2=O)ccc1O	11%	?	-7%	?	8%	15%
O=Nc1c(O)n(Cc2ccc(Cl)cc2)c2ccccc12	2%	-25%	27%	7%	8%	-23%
CCCCc1nc2ccccc2c(=O)n1NC(=O)c1c(O)c2ccccc2n(C)c1=O	-14%	3.7µM*	0%	4.1µM*	-6%	5%
COc1ccc(CCN2C(=O)c3[nH]nc(-c4ccccc4O)c3C2c2cccc(Cl)c2)cc1 (centres undefined)	-6%	21µM*	-21%	23µM*	10%	10%

High-throughput results (PubChem)
